Results: PubChem BioAssay (NCATS)
Results filed as inconclusive are left out. Activity calls are given as the source filed them. Calls come from the whole dose curve; as a rule, active = well fitted inhibition curve with a large enough effect; inconclusive = small, poorly fitted or top-dose-only effect; inactive = no such curve, though single readings can be large or run the other way.

Assay: qHTS assay for measurement of the activity of small molecule inhibitors on Zika virus induced Caspase-3 activity in human iPSC derived neural progenitor cells (hNPCs) (AID 1224857); note: % of control where 0% means no effect; nearly all actives have a fitted effect of over 65% in size
Settings: hNPCs ZIKV-induced caspase-3/7, Caspase-Glo luminescence, 6 h; series mostly up to 45.7 µM; activity change, negative = inhibition: at the top concentration
From the text: National Center for Advancing Translational Sciences [NCATS]
Johns Hopkins University School of Medicine
Increase in the Caspase-3 activity indicates an activation of apoptosis cell death pathway caused by Zika virus infection in certain types of neuronal cells including human neural progenitor cells (hNPCs), astrocytes, and astrocytoma cell line (SNB-19). This cell-based caspase-3 activity assay measures the increased caspase-3 activity in the human iPSC derived neural progenitor cells (hNPCs) after a 6-hour Zika virus infection with a luminescence readout. A decrease in the luminescence signal in this assay by small molecule treatment indicates an inhibitory effect of that small molecule on the Zika virus induced caspase-3 activity that may correlate with its effect on reduction of Zika virus caused cell death.
The medium for hNPCs consists of DMEM/F12, N2 supplement (ThermoFisher, Cat.# 17502048), NEAA (ThermoFisher, Cat. # 11140050), 2 ug/ml heparin, 2 uM cyclopamine, and B27 (ThermoFisher, Cat. # 17504044). A Caspase-Glo 3/7 assay kit (catalog number G8092; Promega, Madison, WI) was used to detect caspase-3 activity induced by Zika virus infection in human cells. The reagent mixture was reconstituted as described in the protocol from the manufacturer. Polystyrene tissue culture treated and PDL coated white plates were obtained from Greiner Bio-One (Monroe, NC). Cells were seeded in 384- or 1536-well assay plates and cultured at 37 C with 5% CO2 for 16 to 20 hours. The typical cell seeding density in the 1536-well plate assay is 350 cells/well in 3 ul medium for hNPCs in tissue culture treated plates. Compounds were added to cells and incubated for one hour before addition of ZIKV solution to cells (2 FFU/cell). After incubation at 37 C with 5% CO2 for 6 hours, the reagent mixture of Caspase-Glo 3/7 assay kit was added to each well, followed by incubation at room temperature for 30 minutes. The luminescence intensity of the assay plates was measured using a ViewLux plate reader (PerkinElmer). Data were normalized by using the cell-containing wells without ZIKV as a negative control (0% induction of caspase 3/7 activity) and wells containing ZIKV infected cells (Caspase-3 activity induced) as a positive control (100% induction of caspase 3 activity). The percentage inhibitions of the increased Caspase-3 activity by small molecule inhibitors were then calculated.

SMILES | Potency | activity change, negative = inhibition
CCCC(C)(COC(N)=O)COC(=O)NC(C)C (stereo not given) | inactive | 
N[C@@H](Cc1ccc(Oc2cc(I)c(O)c(I)c2)c(I)c1)C(=O)O |  | -3.81% (inactive)
CC(C)=CC1C(C(=O)OCc2cccc(Oc3ccccc3)c2)C1(C)C (stereo not given) |  | -2.78% (inactive)
O=C1NCN(c2ccccc2)C12CCN(CC1COc3ccccc3O1)CC2 (stereo not given) | inactive | 
Nc1ccncc1 | inactive | 
O=C(NC(O)C(Cl)(Cl)Cl)NC(O)C(Cl)(Cl)Cl (stereo not given) |  | -0.528% (inactive)
C[C@@H]1O[C@@H](O[C@H]2C[C@@H](O)[C@]3(CO)[C@H]4[C@H](O)C[C@]5(C)[C@@H](C6=CC(=O)OC6)CC[C@]5(O)[C@@H]4CC[C@]3(O)C2)[C@H](O)[C@H](O)[C@H]1O | inactive | 
C[C@]12CC[C@H]3[C@@H](CCC4=CC(=O)CC[C@@H]43)[C@@H]1CC[C@@H]2OC(=O)CCc1ccccc1 |  | 69% (inactive)
Cc1cccc(C)c1NC1=NCCCS1 | inactive | 
CC(C)(C)NCC(O)c1cc(Cl)c(N)c(Cl)c1 (stereo not given) |  | 13.7% (inactive)
CC[N+](CC)(CC)CC | inactive | 
COC[C@H]1OC(=O)c2coc3c2[C@@]1(C)C1=C(C3=O)C2CCC(=O)[C@@]2(C)C[C@H]1OC(C)=O (stereo not given in full) |  | 77.8% (inactive)
CCOC(=O)C1(c2ccccc2)CCN(CCC(C#N)(c2ccccc2)c2ccccc2)CC1 |  | -1.02% (inactive)
N[C@@H](Cc1ccc(N(CCCl)CCCl)cc1)C(=O)O | inactive | 
c1ccc(C2CC2)c(OCC2=NCCN2)c1 | inactive | 
Oc1ccccc1-c1ccccc1 |  | 18.2% (inactive)
Clc1ccc(CCC(Cn2ccnc2)Sc2c(Cl)cccc2Cl)cc1 (stereo not given) | inactive | 
Cn1cc(C2=C(c3cn(C4CCN(Cc5ccccn5)CC4)c4ccccc34)C(=O)NC2=O)c2ccccc21 | inactive | 
C=C1C[C@@H]2[C@H](CC[C@]3(C)C(=O)CC[C@@H]23)[C@@]2(C)C=CC(=O)C=C12 |  | 2.99% (inactive)
Clc1cccc(N2CCNCC2)c1 |  | 2.41% (inactive)

SMILES | Potency | activity change, negative = inhibition
NN=C(N)N | inactive | 
c1ccc2c(c1)Nc1ccccc1S2 | inactive | 
Cc1ccc(-c2nc3ccc(C)cn3c2CC(=O)N(C)C)cc1 |  | -7.94% (inactive)
COc1ccc(C(CN(C)C)C2(O)CCCCC2)cc1 (stereo not given) | inactive | 
CNCC(O)c1ccc(O)cc1 (stereo not given) | inactive | 
CC(C)NCC(O)c1ccccc1Cl (stereo not given) |  | -0.848% (inactive)
CC(C)(N)Cc1ccc(Cl)cc1 |  | 14.1% (inactive)
O=C(O)C(=O)c1cn(Cc2ccccc2)c2ccc(-c3ccc(OC(F)(F)F)cc3)cc12 |  | 49.8% (inactive)
CCC(COC(=O)c1cc(OC)c(OC)c(OC)c1)(c1ccccc1)N(C)C (stereo not given) |  | -2.35% (inactive)
CNC(=O)c1ccc(N2C(=S)N(c3ccc(C#N)c(C(F)(F)F)c3)C(=O)C23CCC3)cc1F |  | 60.3% (inactive)
C#CCOC(C(=O)OCCN(C)C)(c1ccccc1)c1ccccc1 |  | 7.91% (inactive)
CC(C)CC(N(C)C)C1(c2ccc(Cl)cc2)CCC1 (stereo not given) | inactive | 
CCCC1CCCCN1 (stereo not given) |  | -0.218% (inactive)
Oc1cccc2cccnc12 |  | -4.97% (inactive)
CC(=O)Nc1cc([As](=O)(O)O)ccc1O |  | -2% (inactive)
CCCN1CCC[C@@H]2Cc3[nH]ncc3C[C@H]21 | inactive | 
Cc1ccc(S(=O)(=O)N[C@@H](CCCCN)C(=O)CCl)cc1 | inactive | 
CC(CCc1ccccc1)NC(C)C(O)c1ccc(O)cc1 (stereo not given) | inactive | 
CC[N+]1(C)CCCC(OC(=O)C(O)(c2ccccc2)c2ccccc2)C1 (stereo not given) |  | 2.28% (inactive)
CC(C)(C)CC(C)(C)c1ccc(O)cc1 | inactive | 
